# Screening results (PubChem)
# MITF inh – human MITF inhibition, primary screen; O75030; AlphaScreen MITF homodimerization, bead proximity signal; inhibition, % at 2.6 µM; hit rate 0.91% among 650,000; AID 1259374; in the data active means inhibition above about 50%;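 further: 0% = vehicle wells with protein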
# GPR151 activ – human GPR151 activation; Q8TDV0; PathHunter beta-arrestin GPR151 cells, luminescence; activation, % at 11.2 µM; hit rate 1% among 650,000; AID 1508602; in the data active means activation above about 4.9%;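 further: 0% = median of compound wells and 100% = cells with positive control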
# Target sequence (Q8TDV0 whole entry, looked up): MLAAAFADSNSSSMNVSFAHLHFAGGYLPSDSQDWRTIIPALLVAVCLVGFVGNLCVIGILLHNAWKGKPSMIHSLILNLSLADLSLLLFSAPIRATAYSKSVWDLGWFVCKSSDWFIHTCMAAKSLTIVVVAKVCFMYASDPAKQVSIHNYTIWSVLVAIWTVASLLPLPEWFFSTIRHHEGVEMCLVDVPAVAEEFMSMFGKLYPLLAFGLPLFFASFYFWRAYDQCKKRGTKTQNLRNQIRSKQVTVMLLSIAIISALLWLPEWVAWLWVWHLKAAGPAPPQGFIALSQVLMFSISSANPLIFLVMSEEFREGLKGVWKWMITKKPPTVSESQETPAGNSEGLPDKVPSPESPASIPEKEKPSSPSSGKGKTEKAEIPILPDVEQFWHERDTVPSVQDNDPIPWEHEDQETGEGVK
# TEAD-YAP inh – TEAD-YAP interaction inhibition; HEK-TIYL cells, TEAD-Gal4/YAP UAS-luciferase luminescence; inhibition, % at 9.12 µM; hit rate 1.4% among 640,000; in the data active means inhibition above about 32%;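 further: 0% = median of test compound wells and 100% = reference inhibitor wells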
# FBW7 act – activators of human E3 ligase FBW7. AlphaScreen FBW7–phospho-cyclin E peptide binding, activator screen. normalized activity (activation), % at 26.1 µM. hit rate 0.13% among 650,000. AID 1259310; in the data active means normalized activity above about 1.9%;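 further: purified mutant Fbw7 with reduced substrate affinity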
# MITF inh conf – confirmation of human MITF inhibitors. shares compounds with MITF inh. AlphaScreen MITF homodimerization, biotin/His-MITF beads. inhibition, % at 2.6 µM. hit rate 16% among 4,700. AID 1259372;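 active means inhibition above a cutoff derived from the DMSO control wells, cut at about 28% in these data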;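 further: 0% = MITF dimer wells with DMSO only; inhibitors lower the bead chemiluminescence by keeping MITF from dimerizing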
# AlphaScreen DR – counter-screen: compounds optically interfering with AlphaScreen; shares compounds with MITF inh; AlphaScreen optical interference counterscreen, cell-free; IC50, µM; hit rate 6% among 480; AID 1259373; call rule not given here
# AS interf ctr – optically interferes with AlphaScreen signal. inhibition, % at 2.6 µM. LysRS AlphaScreen counterscreen, signal interference, triplicate. shares compounds with MITF inh. hit rate 7.6% among 4,700;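 active means inhibition above a cutoff derived from the DMSO control wells, cut at about 30% in these data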
# Starred values were filed as active, the others as inactive; / = no result shown. The list is not random: actives were taken first. Their share in the collection is about 3.5%.
SMILES,MITF inh,GPR151 activ,TEAD-YAP inh,FBW7 act,MITF inh conf,AS interf ctr,others
COc1cccc(-n2nc(C(=O)NCCC3=CCCCC3)c3ccccc3c2=O)c1,15.5,-0.1,4.9,0.2,/,/,
COc1ccccc1N1CCN(C(=O)CSc2nc(N)cc(=O)[nH]2)CC1,11.9,-1.0,13.3,0.5,/,/,
CNC(=O)/C(C#N)=C\c1cn(CC(=O)OC)c2ccccc12,6.5,0.6,-5.9,-0.1,/,/,
Cc1ccc(O)c(NC(=S)NC(=O)/C=C/c2ccco2)c1,62.0*,0.1,14.8,-0.2,29.6*,29.4,AlphaScreen DR=>6.48
O=C(O)c1cc(S(=O)(=O)Nc2ccc3cn[nH]c3c2)ccc1O,75.8*,-1.0,19.5,-0.2,51.6*,20.9,AlphaScreen DR=>7
O=[N+]([O-])c1ccc(-c2noc(COc3ccc(Cl)cc3)n2)cc1,13.2,0.1,0.3,-0.1,/,/,
CCc1ccc(OCCCCCn2ccnc2)cc1,53.1*,-0.3,6.2,-0.4,-5.1,-2.2,
COC(=O)c1sc(NC(=O)c2ccccc2Cl)c(C#N)c1C,-8.7,-0.2,0.7,0.1,/,/,
c1cn(CCNCc2cc3cc4c(cc3nc2OCC2CCCCC2)OCO4)cn1,-9.1,-0.5,4.1,-0.1,/,/,
CCCCNCCOCCOc1ccc(Br)cc1C,72.4*,0.7,-0.1,-0.2,2.2,8.5,
O=C(Nc1ccc(F)cc1F)N1CCN(Cc2ccco2)CC1,1.9,-1.2,-20.6,0.0,/,/,
O=C(NCCc1ccccc1)c1c[nH]c2ccc(S(=O)(=O)N3CCCCC3c3cccnc3)cc2c1=O (stereo unspecified),3.6,-0.9,5.3,0.0,/,/,
CCOc1ccc(CN2CCN(Cc3ccc(CC)cc3)CC2)cc1,74.8*,0.8,11.9,-0.1,10.6,6.1,
CC(=O)N[C@@H](C)C(=O)NCC1Cc2cc(Cl)cc(-c3cnccn3)c2O1 (stereo partly specified),-4.0,0.5,5.6,0.1,/,/,
Cc1cc(NC(=O)CN2CCN(c3ccc(F)cc3)CC2)no1,54.1*,0.1,-0.9,0.1,3.6,2.9,
O=C(O)C1(c2ccccc2)CCN(S(=O)(=O)c2ccccc2)CC1,15.8,-1.4,-2.1,0.1,/,/,
COC(=O)c1ccc(NC(=O)CN(C2CCCCC2)S(=O)(=O)c2ccc(F)cc2)cc1,5.3,-0.5,5.3,0.0,/,/,
COc1ccc(-c2ncn(-c3ccc(Nc4ncc5ccc(-c6cnn(C)c6)cc5n4)cc3)n2)cn1,54.7*,-0.2,8.6,1.0,12.1,7.8,
COc1cc2nc(Nc3ccc(N4CCOCC4)cc3)nc(Nc3ccccc3)c2cc1OC,8.0,2.2,5.7,-0.2,/,/,
Cc1ccc(OCCN2CC(C)OC(C)C2)c(Cl)c1 (stereo unspecified),64.5*,0.9,-9.9,-0.2,8.8,6.7,
Cc1cc(/C=C2/C(=O)NC(=O)N(Cc3ccco3)C2=O)c(C)n1-c1ccc(F)cc1,21.3,-0.3,3.6,0.2,/,/,
Cn1c(=O)c2c(nc(SCc3nn[nH]n3)n2C)n(C)c1=O,10.4,2.1,4.0,-0.1,/,/,
COc1ccc(CN2CCN(Cc3ccncc3)CC2)c(OC)c1OC,61.9*,0.0,9.6,0.1,-2.5,-0.7,
CCNC(=S)N1c2ccccc2NC2=C(C(=O)CC(C)(C)C2)C1c1ccc(N(C)C)cc1 (stereo unspecified),2.2,1.2,-7.0,0.0,/,/,
CC1=C(C(=O)Nc2ccccc2F)C(c2ccccn2)C2=C(CC(C)(C)CC2=O)N1 (stereo unspecified),11.3,0.3,4.4,0.1,/,/,
SMILES,MITF inh,GPR151 activ,TEAD-YAP inh,FBW7 act,MITF inh conf,AS interf ctr,others
C=CCNC(=O)COc1ccc(S(=O)(=O)NC(C)c2ccccc2)cc1Cl (stereo unspecified),-0.5,2.2,-0.5,0.2,/,/,
CCOc1ccc(CN2CCN(Cc3cc(OC)c(O)c(OC)c3)CC2)cc1,55.6*,3.3,-14.5,0.0,1.9,8.3,
Cn1c(=O)c2c(NC(=O)c3ccco3)ccnc2n(C)c1=O,-8.0,-2.5,-8.6,0.1,/,/,
Nc1c(C(=O)Nc2ccc(Cl)cc2)nnc2cc(-c3ccc(Cl)cc3)nn12,82.0*,-0.3,5.1,0.0,7.2,4.7,
O=C(NCCNCc1cccs1)c1ccc(F)cc1,55.3*,-0.8,6.9,0.2,-5.0,17.4,
NC(=O)c1ccccc1NC(=S)NC(=O)/C=C/c1ccco1,53.8*,0.8,41.2*,-0.1,69.9*,-0.5,AlphaScreen DR=>6.48
CC(C)(C)c1cc(Cl)ccc1OCCOCCN1CCOCC1,64.3*,-1.4,-11.6,-0.1,9.8,1.4,
